Results on 40 compounds are retold here after PubChem BioAssay (Tox21).

SMILES strings stand for the structures. Records with an inconclusive call do not appear. Where a call stands in place of a potency, no number is given. Some structures have more than one record in an assay (separate samples or runs), and their calls can disagree. Activity calls are given as the source filed them. Calls come from the whole dose curve.
Potency is the fitted concentration of half-maximal effect.

The test can be described thus: p53 small molecule agonists, cell-based qHTS assay with human liver microsomes: qHTS cell viability counter screen (AID 1963579). Note: nearly all actives have a fitted effect of over 45% in size. The note with it: p53RE-bla HCT-116 viability, ATP luminescence, 16 h, HLM; series mostly up to 66 µM. From the text: National Center for Advancing Translational Sciences [NCATS]
Division of Preclinical Innovation [DPI]
U.S. Environmental Protection Agency [EPA]
National Institutes of Environmental Health Sciences [NIEHS]
National Toxicology Program [NTP]
U.S. Food and Drug Administration [FDA]
p53, a tumor suppressor protein, is activated following cellular insult, including DNA damage and other cellular stresses. The activation of p53 regulates cell fate by inducing DNA repair, cell cycle arrest, apoptosis, or cellular senescence. The activation of p53, therefore, is a good indicator of DNA damage and other cellular stresses. […] The activation of the reporter gene under culture conditions can be detected by fluorescence intensity. This cell line was used to screen the Tox21 10K compound library in the condition of presence of human liver microsomes and to identify agonists that activate the p53 signaling pathway after in vitro metabolic activation (Ooka et al., Archive of Toxicology 96:1975-1987, 2022).
Tox21 Assay Protocol Summary:
The p53RE-bla cells were dispensed at 4,000cells/3ul/well in 1536-well black-clear bottom plates. After the assay plates were incubated at 37 C, 5% CO2 incubator for 5 hours, 23 nL of compounds dissolved in DMSO, positive controls or DMSO only was transferred to the assay plate. Following compound addition, 3 uL of human liver microsomes (XenoTech, Kansas City, KS) at final concentration of 0.5 mg/mL and 1uL of B-Nicotinamide adenine dinucleotide 2'-phosphate (NADPH) at final concentration of 0.5 mg/mL were transferred to the assay plate. The plates were incubated at 37 C for 16 hours. 1 uL of LiveBLAzer detection mixture was added to each well and the plates were incubated at room temperature in the dark for 2 h. Fluorescence intensity at 460 and 530 nm emission and 405 nm excitation were measured by an Envision plate reader. For cell viability readout that measures cytotoxicity, 4 ul/well of CellTiter-Glo reagent was added into the assay plates using a Flying Reagent Dispenser. After 30 min incubation at room temperature, the luminescence intensity in the plates was measured using a ViewLux plate reader.
On the technique in general: Quantitative high-throughput screening tests each substance at several concentrations.
In the case of `CC/C=C\CCO`, the Potency entry is “inactive”.

Consider `CCc1cnc(C(=O)O)c(C(=O)O)c1`, for which the Potency entry is “inactive”.

`C=C(C)C(=O)OCCOP(=O)(O)O`: the Potency result is “inactive”.

Consider `O=C1CC(c2ccc(Cl)cc2)CC(=O)N1`, for which the Potency entry was “inactive”.

As to `OCC1(CO)COCOC1`, the Potency entry is “inactive”.

Regarding `CC(C)(C)C(=O)OCOC(=O)C1N2C(=O)CC2S(=O)(=O)C1(C)C` (stereo not given), the Potency result was “inactive”.

Consider `C/C=C/C(=O)C1=C(C)C=CCC1(C)C`, for which the Potency entry is “inactive”.

Turning to `Cc1ccc(S(=O)(=O)NC2CCCCC2)cc1`, the Potency entry is “inactive”.

As for `NC(=O)c1ncn([C@@H]2O[C@H](CO)[C@@H](O)[C@H]2O)c1O`, the Potency result was “inactive”.

With `Cc1nc(-c2ccc3c(c2)CCN(CCC2CCC(NC(=O)/C=C/c4ccc(F)cc4)CC2)CC3)no1` (stereo not given), the Potency result was “inactive”.

With `CO[Si](CCCNCCN)(OC)OC`, the Potency entry is “inactive”.

As to `COC(=O)OC`, the Potency result was “inactive”.

For `CCOC(=O)[C@H](CCc1ccccc1)N[C@@H](C)C(=O)N1Cc2ccccc2C[C@H]1C(=O)O`, the Potency result is “inactive”.

For `CC(=O)O[C@@H]1C[C@@H]2CC[C@@]1(C)C2(C)C`, the Potency entry was “inactive”.

In the case of `O[C@@H]([C@H](O)[C@H](O)CBr)[C@H](O)CBr`, the Potency entry is “inactive”.

Turning to `CC/C=C\CCOC(=O)CC`, the Potency result is “inactive”.

For `CO[Si](CCCCl)(OC)OC`, the Potency result is “inactive”.

For `CC(=O)NCc1c(I)c(NC(C)=O)c(I)c(C(=O)O)c1I`, the Potency result is “inactive”.

For the compound `CCc1ccc(Br)cc1`, the Potency result was “inactive”.

On to `CC(C)(CCC(=O)O)C(=O)O`, for which the Potency result was “inactive”.

For `CCN(CC)CCOc1ccc(/C(=C(\Cl)c2ccccc2)c2ccccc2)cc1`, the Potency was 33.1 µM (active) and inactive.

As to `Oc1ccc(/C=C/c2cc(O)cc(O)c2)cc1`, the Potency entry was “inactive”.

Turning to `COc1cc2c(Nc3ccc(Br)cc3F)ncnc2cc1OCC1CCN(C)CC1`, the Potency result is “inactive”.

Consider `CC(=O)/C=C/C1C(C)=CCCC1(C)C` (stereo not given), for which the Potency entry was “inactive”.

Turning to `COc1ccc(CCN2CCC(Nc3nc4ccccc4n3Cc3ccc(F)cc3)CC2)cc1`, the Potency was 14.8 µM (active) and inactive.

For `c1ccsc1`, the Potency entry was “inactive”.

In the case of `Cc1ccc(C(=O)c2cc(O)c(O)c([N+](=O)[O-])c2)cc1`, the Potency was 45.8 µM (active) and inactive.

With `CO[Si](CCCNCCNCCN)(OC)OC`, the Potency result was “inactive”.

As for `Cn1c(=O)c2[nH]c(Br)nc2n(C)c1=O`, the Potency entry was “inactive”.

Consider `O=S(=O)(O)CO`, for which the Potency entry was “inactive”.

For `CC(=O)Nc1ccc(N=Nc2cc(C)ccc2O)cc1`, the Potency entry is “inactive”.

Take `NC(=S)N/N=C/c1cccnc1`: the Potency result is “inactive”.

Regarding `C=C(C)C(=O)OCCC(F)(F)C(F)(F)C(F)(F)C(F)(F)C(F)(F)C(F)(F)F`, the Potency result was “inactive”.

As to `N#[N+]c1ccc2c(S(=O)(=O)[O-])cccc2c1O`, the Potency result was “inactive”.

`COc1ccc(Br)c(C)c1`: the Potency entry is “inactive”.

For the compound `CC(C)c1cc2c(cc1S(=O)(=O)O)[C@@]1(C)CCC[C@@](C)(C(=O)O)[C@@H]1CC2`, the Potency result is “inactive”.

Regarding `CCO[Si](CCCN=C=O)(OCC)OCC`, the Potency result was “inactive”.

`CCCC[O][Al]([O]CCCC)[O]CCCC`: the Potency entry was “inactive”.

Take `CCCCCCCCCCCCCC`: the Potency entry was “inactive”.

Turning to `Cc1ccc(O)c([N+](=O)[O-])c1`, the Potency result is “inactive”.
